Results as given in PubChem BioAssay (EPA / NIEHS).
Inconclusive results are not listed. Active and inactive are the calls of the source. The calls were made as follows: active = hit-call score of the fitted dose curve at least 0.9, where 1 is the maximum; inconclusive = response in the unintended direction; inactive = score below 0.9.

What follows are compounds tested against human Matrix Metalloproteinase-3 (MMP3), MMP3 (gene 4314) (UniProt P08254) (assay: NVS_ENZ_hMMP3: NovaScreen (NVS) Enzymatic Assay for human Matrix Metalloproteinase-3 (MMP3) (AID 2283185)).
Chain of human Matrix Metalloproteinase-3 (MMP3), MMP3 (gene 4314) (P08254 whole entry, looked up): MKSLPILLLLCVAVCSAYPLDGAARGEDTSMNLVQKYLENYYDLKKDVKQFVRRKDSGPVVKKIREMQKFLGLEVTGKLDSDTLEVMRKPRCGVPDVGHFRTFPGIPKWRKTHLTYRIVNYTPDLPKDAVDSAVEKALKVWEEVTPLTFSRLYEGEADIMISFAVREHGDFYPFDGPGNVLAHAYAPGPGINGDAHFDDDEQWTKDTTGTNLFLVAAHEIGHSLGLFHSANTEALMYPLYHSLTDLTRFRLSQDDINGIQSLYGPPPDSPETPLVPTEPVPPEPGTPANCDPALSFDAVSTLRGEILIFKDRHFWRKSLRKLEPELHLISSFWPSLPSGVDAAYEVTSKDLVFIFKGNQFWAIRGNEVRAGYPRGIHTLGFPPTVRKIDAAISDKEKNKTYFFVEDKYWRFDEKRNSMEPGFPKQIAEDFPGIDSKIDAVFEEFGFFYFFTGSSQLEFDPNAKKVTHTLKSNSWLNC
Procedure: NVS_ENZ_hMMP3 is a biochemical, single-readout assay that uses extracted gene-proteins in a cell-free assay. Measurements were taken 1 hour after chemical dosing in a 96-well plate.NVS_ENZ_hMMP3 is one of one assay component(s) measured or calculated from the NVS_ENZ_hMMP3 assay. It is designed to make measurements of enzyme activity, a form of enzyme reporter, as detected with fluorescence intensity signals by Fluorescence technology.Data from the assay component NVS_ENZ_hMMP3 was analyzed into 1 assay endpoint. This assay endpoint, NVS_ENZ_hMMP3, was analyzed in the positive analysis fitting direction relative to DMSO as the negative control and baseline of activity. Using a type of enzyme reporter, loss-of-signal activity can be used to understand changes in the enzymatic activity as they relate to the gene MMP3. Furthermore, this assay endpoint can be referred to as a primary readout, because this assay has produced multiple assay endpoints where this one serves a enzymatic activity function. To generalize the intended target to other relatable targets, this assay endpoint is annotated to the protease intended target family, where the subfamily is matrix metalloproteinase.
Binding assays used specific radioligands (tritiated, iodinated) with non-radioactive competitive displacement ligands in agonist or antagonist protocols (as indicated) and various reference compounds and inhibitors to titrate specific binding to receptors and transporters. Most enzyme assays (CYPs, kinases, phosphatases, proteases, HDACs) used recombinant protein and specific substrates (fluorescence mostly, some colorimetric and radioactive) and inhibitors, followed by a biochemical separation of substrate and product. All assays for the biochemical HTS were initially run in duplicate at a single concentration (10 uM for CYP450 assays and 25 uM for all others). […] Each assay was run with positive and negative controls, and concurrent controls on every plate. The follow-up (secondary) screen tested active chemical-pairs in concentration series, as well as a few additional assays not tested in the primary screen, some selected negative inactives, and several cases re-run in the concentration series for confirmatory purposes.

outcome, inactive:
O=C1O[C@H]([C@@H](O)CO)C(O)=C1O
CN(C)c1ccc(C(=C2C=CC(=[N+](C)C)C=C2)c2ccc(N(C)C)cc2)cc1
CCN(Cc1cccnc1)C(=O)c1cccc(Cl)c1[C@]1(C)C(=O)N(Cc2ccc(OC)cc2OC)c2ccc(Cl)cc21
CN1C(=O)N(c2ccccc2Br)Cc2cnc(Nc3ccc4c(c3)OCC(CO)O4)nc21 (configuration not stated)
CCCCCCCCOc1ccc(C(=O)c2ccccc2)c(O)c1
O=C(O)Cc1cc(I)c(Oc2ccc(O)c(I)c2)c(I)c1
CCCCOC(=O)c1ccc(O)cc1
O=C1CCC(C2CCCCC2)CC1

AC50, active:
CCCOC(=O)c1cc(O)c(O)c(O)c1 11.9 µM
O=C(O)c1ccccc1-n1cc(C(=O)O)c(=O)c2cc(Nc3c(F)cc(F)cc3Cl)c(Cl)cc21 21.8 µM
CCCCCCCCOC(=O)c1cc(O)c(O)c(O)c1 5.82 µM
CCN(Cc1cccc(S(=O)(=O)O)c1)c1ccc(C(=C2C=CC(=[N+](CC)Cc3cccc(S(=O)(=O)O)c3)C=C2)c2ccccc2S(=O)(=O)[O-])cc1 16.1 µM
